In all, about 350,000 compounds went through this assay and about 31,000 (8.9%) were called active. Inconclusive results (about 15%) are left out. The entries come from a sample that favours actives as a whole. Values without a mark were called inactive. Calls come from the whole dose curve; as a rule, active = well fitted inhibition curve with a large enough effect; inconclusive = small, poorly fitted or top-dose-only effect; inactive = no such curve, though single readings can be large or run the other way.
Molecular target: Histone-lysine N-methyltransferase EHMT2 (Homo sapiens) (UniProt Q96KQ7)
Sequence (Q96KQ7 913-1193 limits assumed): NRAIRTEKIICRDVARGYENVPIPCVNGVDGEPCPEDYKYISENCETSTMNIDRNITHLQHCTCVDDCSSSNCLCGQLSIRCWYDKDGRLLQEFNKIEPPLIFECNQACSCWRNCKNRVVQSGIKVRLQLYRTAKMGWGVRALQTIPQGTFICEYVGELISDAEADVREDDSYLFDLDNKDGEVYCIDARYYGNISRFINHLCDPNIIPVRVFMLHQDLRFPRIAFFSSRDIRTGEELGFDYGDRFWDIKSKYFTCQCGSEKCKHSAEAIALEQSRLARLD
Test: qHTS Assay for Inhibitors of Histone Lysine Methyltransferase G9a; note: nearly all actives have a fitted effect of over 75% in size
Details: G9a H3K9 monomethylation, AlphaScreen, 2 h; series mostly up to 59 µM; activity, negative = inhibition: at the top concentration
Method in brief: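 G9a (20 nM) preincubated 15 min RT with compounds, then 500 nM biotinylated H3K9 peptide and 20 uM SAM added; 2 h RT reaction. Monomethyl-H3K9 product detected by AlphaScreen with anti-H3K9me1 antibody, streptavidin donor and anti-rabbit IgG acceptor beads.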
% is set by controls: 0 for no effect and ±100 for the full control effect; potency is the fitted concentration of half-maximal effect.

First: CCCCCCSc1ccc([C@@H]2[C@@H]3C(=O)N(CC)C(=O)[C@@H]3[C@]3(C(=O)OC)CCCCN23)cc1OC
Second: COc1ccc(NC(=O)CN(C)C(=O)c2ccc(NC3CC3)c([N+](=O)[O-])c2)cc1
The activity, negative = inhibition of the first is higher: 2.26% [at 2.33 µM] for the first, -3.73% [at 2.33 µM] for the second.

First: O=C(COC(=O)C1CC2CCCC(C1)C2=O)NC(=O)c1ccccc1 (centres undefined)
Second: C=CCOc1ccc(/C=C/C(=O)OCC(=O)NCC2CCCO2)cc1 (centres undefined)
The activity, negative = inhibition of the first is lower: -4.63% [at 12.7 µM] for the first, 6.35% [at 12.7 µM] for the second.

Going from Cc1nn(-c2ccccc2)c(Cl)c1C(=O)Nc1ccccc1 to Cc1ccc(-c2cnc(NC(=O)CCC(=O)N(C)Cc3ccccc3)n2C)cc1, the activity, negative = inhibition falls from 50.1% [at 12.7 µM] to -4.41% [at 12.7 µM].

Molecule CCc1nnc(NS(=O)(=O)c2ccc(NS(=O)(=O)c3ccccc3)cc2)s1 has an activity, negative = inhibition of 2.62% [at 12.7 µM].

In the case of CC(O)CN(Cc1ccc(Cl)cc1)CC(C)O (centres undefined), the Potency is reported as 14.1 µM (active).
In the case of CN(C(=O)CN(CCO)CC(=O)N(C)C(C)(C)Cc1ccccc1)C(C)(C)Cc1ccccc1, the Potency is reported as “inactive”.
With OCCN(Cc1ccccc1)Cc1ccc(Cl)cc1 the Potency was 22.4 µM (active).
In the case of Cc1ccnc(-n2sc3ccccc3c2=O)n1, the Potency is reported as 1 µM (active).
O=C1CC(c2ccccc2)=NN1c1ccc([N+](=O)[O-])cc1 was tested, and the Potency was 39.8 µM (active).
N#CC1=C(N)N(c2ccc(F)cc2)C(=O)C1 was tested, and the Potency was 39.8 µM (active).
c1ccc(C2=Nc3cccc4cccc(c34)N2)cc1 was tested, and the Potency was 8.91 µM (active).
For Cc1nn(-c2ccccc2)c(Cl)c1/C=C/C(=O)c1ccc(O)cc1, the Potency was 15.8 µM (active).
For Cc1ccc(-c2cnc(NCc3ccc(C(C)C)cc3)n2C)cc1, the Potency was 2.82 µM (active).
In the case of O=C(Cc1ccc2c(c1)CCCC2)Nc1ccccc1Cl, the Potency is reported as 44.7 µM (active).
In the case of CCc1nnc(NS(=O)(=O)c2ccc(NC(=S)NC(=O)/C=C/c3cccs3)cc2)s1, the Potency is reported as 44.7 µM (active).
With Cn1c(SCC(=O)c2cccs2)nnc1-c1ccco1 the Potency was 50.1 µM (active).
In the case of Nn1c(SCC(=O)Nc2nccs2)nnc1-c1ccco1, the Potency is reported as 28.2 µM (active).
CCN(CCCNC(=O)c1ccc2c(c1)NC(=O)CN2C)c1cccc(C)c1 was tested, and the Potency was 7.94 µM (active).
In the case of CCN(CCCNC(=O)c1ccc(Sc2ccc(C)cc2)c(NC(C)=O)c1)c1cccc(C)c1, the Potency is reported as 12.6 µM (active).

Compared with CN(C)CCCNC(=S)NCc1ccc(Cl)cc1, Cc1cccc(C(=O)NCCCN(C)CCCNC(=O)c2cccc(C)c2)c1 is higher in “activity, negative = inhibition” value: -7.32% for the first, 10.2% for the second.

Going from CCOC(=O)c1ccc(CN(Cc2ccccc2)S(=O)(=O)c2ccc(Cl)cc2)cc1 to COc1ccc(CNc2nc(-c3ccc(Cl)cc3)nn2S(=O)(=O)c2ccc(C)cc2)cc1, the “activity, negative = inhibition” value falls from 21.8% to 8.34%.

First: CCc1nn(CC(=O)Nc2cccc(C)c2C)c(=O)c2cc3sccc3n12
Second: Cc1ccc(-n2c(=O)c3cccnc3n2CC(=O)NCc2ccc(F)cc2)cc1C
The “activity, negative = inhibition” value of the first is lower: 1.85% for the first, 5.6% for the second.

First: COc1ccc(Cc2nc3ccc(C(=O)NCc4ccccc4Cl)cc3o2)cc1
Second: CC(=O)Nc1cc(C(=O)NCc2ccc(F)cc2Cl)ccc1Sc1ccc(Cl)cc1
The “activity, negative = inhibition” value of the first is higher: 1.3% for the first, -3.69% for the second.

Going from O=C(Nc1ccc(O)c(-c2nc3ccccc3o2)c1)c1ccc(-c2cccc(Cl)c2)o1 to Cc1cc(Cl)ccc1NC(=O)Cc1ccc(NC(=O)N2CCCCc3ccccc32)cc1, the “activity, negative = inhibition” value falls from 57.4% to 7.58%.

Going from Cc1ccnc(N2CCCC(C(=O)NC3CC3)C2)n1 (centres undefined) to O=C(NCc1ccc(F)cc1)c1ccc2nc(N3CCCCC3)sc2c1, the “activity, negative = inhibition” value rises from -9.69% to 23%.

Going from COC(=O)c1scc(-c2ccccc2)c1S(=O)(=O)Nc1ccccc1 to CC(NC(=O)c1cc(Sc2ccc(F)cc2F)nc2ccccc12)c1ccccc1 (centres undefined), the “activity, negative = inhibition” value rises from -8.11% to 2.44%.

Going from Cc1ccc(C(=O)/C=C/c2c(C)nn(-c3ccccc3)c2Cl)cc1 to Cc1ccccc1CNC(=O)CSc1nnc(C)c2c(C)n(-c3ccccc3)nc12, the “activity, negative = inhibition” value falls from -24.2% to -26.6%.

Compared with COc1cccc(CNc2nccn(-c3ccc(OC)c(OC)c3)c2=O)c1, CCN(CCCNC(=O)Cn1ncc2c([nH]c3ccccc32)c1=O)c1cccc(C)c1 is lower in “activity, negative = inhibition” value: 6.99% for the first, -28% for the second.

First: CCC(=O)N1CCc2cc(CNC(=O)Nc3ccccc3Cl)ccc21
Second: CC(=O)Nc1cc(C(=O)NCc2ccc(F)cc2)ccc1Sc1ccc(F)cc1
The “activity, negative = inhibition” value of the first is higher: 10.3% for the first, -1.44% for the second.

Compared with Cn1c(SCC(=O)Nc2nccs2)nnc1-c1cccnc1, CCCCNC(=O)CSc1nnc(-c2ccco2)n1C is lower in “activity, negative = inhibition” value: -4.03% for the first, -12.7% for the second.

First: Cc1cccc(Cn2c(=O)n(CCC(=O)NCCc3ccc(Cl)cc3)c(=O)c3sccc32)c1
Second: Cc1oc2ccc(O)c(CN3CCOCC3)c2c1C(=O)Nc1cccc(Cl)c1C
The “activity, negative = inhibition” value of the first is lower: -34.7% for the first, 0.579% for the second.

First: CC(C)NC(=O)c1ccc(Cl)cc1Cl
Second: CCOC(=O)CSc1nnc(-c2ccco2)n1C
The “activity, negative = inhibition” value of the first is lower: -27.2% [at 102 µM] for the first, -7.88% [at 102 µM] for the second.

First: CCC(Cc1ccccc1)NC(=O)C1CCCCC1 (centres undefined)
Second: CCOc1ccccc1OCC(=O)Nc1ccccc1C(=O)NC1CC1
The “activity, negative = inhibition” value of the first is higher: 10.6% [at 102 µM] for the first, -41.6% [at 102 µM] for the second.

First: Oc1ccc(-n2nnnc2SCc2c(F)cccc2Cl)cc1
Second: Cc1nn(-c2ccc([N+](=O)[O-])cc2)c(N)c1-c1ccccc1
The “activity, negative = inhibition” value of the first is higher: 5.84% [at 102 µM] for the first, -30.9% [at 102 µM] for the second.

Compared with Cc1ccnc(SCC(N)=O)n1, CCCC(=O)N1CCN(c2nnc(-c3ccc(C)cc3)c3ccccc23)CC1 is lower in “activity, negative = inhibition” value: -0.326% [at 102 µM] for the first, -4.7% [at 102 µM] for the second.

First: COc1ccc(C2=NN(c3nc4ccccc4s3)C(=O)C2)cc1
Second: Fc1ccccc1N=C1Nc2cccc3cccc1c23
The “activity, negative = inhibition” value of the first is lower: -37.4% [at 102 µM] for the first, 2.38% [at 102 µM] for the second.

Going from O=C1CCCC2=C1C(c1cccs1)CC(=O)N2c1ccc(F)cc1 (centres undefined) to Cn1c(N)cc(-c2ccc(F)cc2)c(C#N)c1=O, the “activity, negative = inhibition” value rises from -0.558% [at 102 µM] to 6.89% [at 102 µM].

First: CCCN(CC(=O)Nc1ccccc1OC)C(=O)CCC(=O)c1ccc(F)cc1
Second: CCc1nnc(NS(=O)(=O)c2ccc(NC(=S)NC(=O)c3cccs3)cc2)s1
The “activity, negative = inhibition” value of the first is higher: 6.88% [at 102 µM] for the first, -49.2% [at 102 µM] for the second.

Going from Cc1nn(C(C)C(=O)NCCC2=CCCCC2)c(=O)c2nn(-c3ccccc3)c(C)c12 (centres undefined) to O=C(CCn1nnnc1CN1CCOCC1)N1CCC(c2ccccc2Cl)C1 (centres undefined), the “activity, negative = inhibition” value rises from 18.6% [at 102 µM] to 68.2% [at 102 µM].

Compared with COc1ccccc1C1=Nc2cccc3cccc(c23)N1, CCc1cccc(C)c1NC(=O)CSc1nnc(-c2ccco2)n1N is lower in activity, negative = inhibition: 39.6% [at 0.501 µM] for the first, 11.7% [at 0.501 µM] for the second.
